Laboratory results reported in PubChem BioAssay (Tox21).
Results filed as inconclusive are left out. Active and inactive are the calls of the source. Calls come from the whole dose curve; as a rule, active = well fitted inhibition curve with a large enough effect in the repeat runs; inconclusive = weak or mixed curves; inactive = no such curve, though single readings can be large or run the other way.

molecular target: Cytochrome P450 1A2 (Homo sapiens) (UniProt P05177); assay: Cytochrome P450 Family 1 Subfamily A Member 2 (CYP1A2) small molecule antagonists: luciferase reporter qHTS assay (AID 1671199); conditions: P450-Glo CYP1A2 enzyme, luciferin luminescence, 1 h; series mostly up to 53 µM; activity change, negative = inhibition: at the top concentration; note: nearly all actives have a fitted effect of over 50% in size
Sequence (P05177 whole entry, looked up): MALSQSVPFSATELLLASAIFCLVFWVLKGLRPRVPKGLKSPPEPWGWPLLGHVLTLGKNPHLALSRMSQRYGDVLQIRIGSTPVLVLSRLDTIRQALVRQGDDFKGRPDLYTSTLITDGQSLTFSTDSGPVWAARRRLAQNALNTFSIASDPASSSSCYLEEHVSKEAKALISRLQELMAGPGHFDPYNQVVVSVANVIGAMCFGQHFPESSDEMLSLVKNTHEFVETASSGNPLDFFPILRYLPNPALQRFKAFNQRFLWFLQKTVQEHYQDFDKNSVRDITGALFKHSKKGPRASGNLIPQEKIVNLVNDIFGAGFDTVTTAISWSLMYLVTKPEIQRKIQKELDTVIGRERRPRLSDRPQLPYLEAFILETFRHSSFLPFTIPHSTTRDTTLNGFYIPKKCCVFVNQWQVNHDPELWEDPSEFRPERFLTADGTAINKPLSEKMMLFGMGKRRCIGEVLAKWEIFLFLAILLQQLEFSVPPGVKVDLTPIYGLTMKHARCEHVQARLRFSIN
Description: National Center for Advancing Translational Sciences [NCATS]
U.S. Environmental Protection Agency [EPA]
National Institutes of Environmental Health Sciences [NIEHS]
National Toxicology Program [NTP]
U.S. Food and Drug Administration [FDA]
Cytochrome P450 (CYP) enzymes are membrane-bound hemeproteins that play a key role in metabolism of drugs and xenobiotics. Evaluation of the effect of chemicals on CYP isozymes is useful to minimize the adverse drug reactions and toxicities in drug development process. Tox21 chemicals were tested for their effect on CYP enzyme activities by using P450-Glo (TM) screening systems (Promega Corporation, Madison, WI). These systems provide a luminescent method containing proluciferin substrates and are converted to luciferin products by CYP isozymes. The luciferin products formed are detected with a luciferin detection reagent, and the amount of light produced is proportional to CYP activity. P450-Glo (TM) CYP1A2 screening system (Catalog. No. V9770) was used to detect the compounds that interfere in CYP1A2 activity. The positive control compound used for CYP1A2 assay is furafylline (Sigma-Aldrich, St. Louis, MO).
Tox21 Assay Protocol Summary:
Two ul of enzyme-substrate mix was dispensed into medium binding white/solid 1536-well plates (Greiner Bio-One North America Inc., Monroe, NC) using a BioRaptr Flying Reagent Dispenser (FRD, Beckman Coulter, Brea, CA). Compounds dissolved in DMSO and positive control (furafyllline) were transferred to the assay plates at 23 nl using a Pintool station (Wako, San Diego, CA). The assay plates were incubated at room temperature for 10 min. Then 2 ul of NADPH regeneration solution was added to each well of the assay plates using an FRD and incubated at room temperature for 1 h. The reaction was stopped by adding 4 ul of detection reagent using an FRD and after 20 min incubation at room temperature the luminescence signal was measured using a ViewLux plate reader (Perkin Elmer, Shelton, CT). Data were expressed as relative luminescence units.
% is set by controls: 0 for no effect and ±100 for the full control effect; potency is the fitted concentration of half-maximal effect.

Compound	activity change, negative = inhibition	Potency
CC(=O)N1C[C@H](O)C[C@H]1C(=O)O	14.9% (inactive)	
O=[N+]([O-])c1cncn1CCN1CCOCC1	6.99% (inactive)	
COc1cc(C(=O)OC(COCCC(C)C)CN2CCOCC2)cc(OC)c1OC (stereo not given)	2.31% (inactive)	
CN1C(C)(C)CC(O)CC1(C)C	-21.3% [at 115 µM] (inactive)	
O=C(O)CC(C(=O)O)S(=O)(=O)O (stereo not given)		31.7 µM (active)
O=C1c2ccccc2C(=O)c2cc(O)ccc21		7.11 µM (active)
CCOC(=O)COC(=O)c1ccccc1C(=O)OCC		7.96 µM (active)
CCN[C@H]1C[C@H](C)S(=O)(=O)c2sc(S(N)(=O)=O)cc21	-15.1% (inactive)	
CCCCOC(=O)CCC(C)=O	-15.4% [at 115 µM] (inactive)	
O=C(O)CNC(=O)c1ccc(CO)o1	1.09% [at 115 µM] (inactive)	
C[N+]1(C)[C@@H]2CC(OC(=O)[C@H](CO)c3ccccc3)C[C@H]1[C@@H]1O[C@@H]12 (stereo not given in full)	-7.21% (inactive)	
C[N+]1(C)CCCC(OC(=O)C(O)(c2ccccc2)c2ccccc2)C1 (stereo not given)	-6.29% (inactive)	
CCOc1c(N2CCOCC2)cnn(C)c1=O	7.8% (inactive)	
CN(C)C(=O)Oc1ccc[n+](C)c1	-14.5% (inactive)	
COc1ccnc(CS(=O)c2nc3cc(OC(F)F)ccc3[nH]2)c1OC (stereo not given)		35.8 µM (active)
CC(C)CCCO	-15.8% [at 115 µM] (inactive)	
CC[N+](CC)(CC(=O)Nc1c(C)cccc1C)Cc1ccccc1 (tested in a mixture with another compound)	-21.4% (inactive)	
CC(CO)(CO)[N+](=O)[O-]	-15.1% [at 115 µM] (inactive)	
CCOC(=O)c1ccccc1	-20.8% [at 115 µM] (inactive)	
CCCCc1ccc2c(n1)[C@@H](c1ccc(OC)cc1C[C@H](C)C(=O)O)[C@H](C(=O)O)[C@H]2c1ccc2c(c1)OCO2	-4.2% [at 115 µM] (inactive)	

Compound	activity change, negative = inhibition	Potency
Nc1c2c(nc3c1CCC3)CCCC2	-20.7% (inactive)	
CC1(C)OC[C@@H](COC(=O)CCc2ccc(OC[C@@H](O)CNCCNC(=O)N3CCOCC3)cc2)O1	-0.223% (inactive)	
Cc1ccc(C(=O)c2ccccc2)cc1		31.7 µM (active)
CCCCS(=O)(=O)N[C@@H](Cc1ccc(OCCCCC2CCNCC2)cc1)C(=O)O	-0.931% (inactive)	
C=C(C)C(=O)OCC(O)CO (stereo not given)	12.5% (inactive)	
CCC(=O)OCc1ccccc1	-10% [at 115 µM] (inactive)	
O=S(=O)(O)c1cc(O)c(O)c(S(=O)(=O)O)c1	-9.79% [at 115 µM] (inactive)	
CNCCO	-5.84% [at 115 µM] (inactive)	
NC(CCC(=O)O)C(=O)O (stereo not given)	-17.8% [at 115 µM] (inactive)	
Cc1ncc([C@@H](CCCCCCc2ccc3c(n2)NCCC3)CC(=O)O)cn1	-16.1% [at 115 µM] (inactive)	
CC(C)C(=O)OC(=O)C(C)C	-19.8% [at 115 µM] (inactive)	
Cc1ccc(-c2ncc(Cl)cc2-c2ccc(S(C)(=O)=O)cc2)cn1	-9.59% (inactive)	
Cc1ncc(COP(=O)(O)O)c(C=O)c1O		17.4 µM (active)
O=S(=O)(O)c1cccc2c(S(=O)(=O)O)cccc12		79.5 µM (active)
CC[N+](CC)(CC)CCOc1cccc(OCC[N+](CC)(CC)CC)c1OCC[N+](CC)(CC)CC	-3.68% (inactive)	
N[C@@H](CCC(=O)O)C(=O)O		39.9 µM (active)
CNC(=O)Nc1ccc(Cl)c(Cl)c1		5.03 µM (active)
OCCc1ccccn1	-16.7% [at 115 µM] (inactive)	
O=C(CO)[C@@H](O)[C@H](O)[C@@H](O)CO	3.18% (inactive)	
COC(=O)Nc1ccc(Cl)c(Cl)c1		5.61 µM (active)
